From PubChem
Rows were chosen to be rich in hits. Some 21% of all compounds tested hit in one or more screens of this group.
Pf growth 96h: Primary qHTS for delayed death inhibitors of the malarial parasite plastid, 96 hour incubation | P. falciparum luciferase reporter growth, 96 h | Potency, µM (top dose mostly 28.7 µM), for inactives: top-dose activity change, negative = inhibition, actives largely listed as inhibitors | 320,000 tested, 6.9% active | AID 504834, 2011; note: potency is the fitted concentration of half-maximal effect; % is set by controls: 0 for no effect and ±100 for the full control effect
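Two parasite generations (96 h, 37 C, 5% CO2) of compound exposure in infected erythrocytes (0.05% parasitemia, 2% hematocrit). Luciferase-reporter P. falciparum; decreased luminescence indicates inhibited growth, aimed at apicoplast-acting delayed death.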
SARS PLpro yeast: qHTS of Yeast-based Assay for SARS-CoV PLP; Potency, µM (highest dose often 32.9 µM), inactives show at the top dose activity, positive = growth rescue, most hits filed as activators; 330,000 tested, 0.19% active; S. cerevisiae expressing SARS-CoV PLpro, growth rescue; calls by dose curve; note: potency is the fitted concentration of half-maximal effect; 0% is about no effect; nearly all actives have a fitted effect of over 55% in size
NS1 function inh: qHTS Assay for Inhibitors of Influenza NS1 Protein Function | Potency, µM (top dose mostly 46.1 µM), for inactives: top-dose activity, positive = more growth | 270,000 tested, 0.4% active | AID 2326, 2010; calls by dose curve; note: potency is the fitted concentration of half-maximal effect; actives are rising curves; nearly all actives have a fitted effect of over 50% in size
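Growth recovery, yeast-based: influenza A NS1 expressed in S. cerevisiae causes slow growth, and suppressors are detected by OD600. The parent strain without NS1 is used as positive control.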
Pf growth 48h: Primary qHTS for delayed death inhibitors of the malarial parasite plastid, 48 hour incubation | Potency, µM (doses to about 28.7 µM), for the others: top-dose activity change, negative = inhibition, actives largely listed as inhibitors | P. falciparum luciferase growth in erythrocytes, 48 h | AID 504832, 2011 | 310,000 tested, 5.9% active; note: potency is the fitted concentration of half-maximal effect; % is set by controls: 0 for no effect and ±100 for the full control effect
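Luciferase-expressing P. falciparum in infected erythrocytes (2% hematocrit, 0.1% parasitemia final) in RPMI 1640/0.5% Albumax were exposed to compound for 48 hours at 37 C, 5% CO2; growth read as luminescence.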
Shiga toxin inh: A qHTS for Small Molecule Inhibitors of Shiga Toxin; 290,000 tested, 9.2% active; Vero cells, Shiga toxin protein synthesis inhibition reporter; inhibition, % at 38.7 µM; in the data active = inhibition mostly above about 28%, no sharp cut-off; inactive = mostly below about 43%; note: 0% is about no effect
CHX counter: Cycloheximide Counterscreen for Small Molecule Inhibitors of Shiga Toxin; cell reporter, cycloheximide protein synthesis inhibition counterscreen; 300,000 tested, 12% active; max response, %; in the data active = max response mostly above about 13%, no sharp cut-off; inactive = mostly below about 14%; note: read at 38.3 µM for the half of the compounds with a filed dose; 0% is about no effect
Starred values were filed as active, the others as inactive; ? = inconclusive; · = not tested or not shown; [ ] = dose if it differs, or a comment. Unless noted, calls come from the whole dose curve; as a rule, active = well fitted inhibition curve with a large enough effect; inconclusive = small, poorly fitted or top-dose-only effect, or another doubt; inactive = no such curve, though single readings can be large or run the other way.

SMILES | Pf growth 96h | SARS PLpro yeast | NS1 function inh | Pf growth 48h | Shiga toxin inh | CHX counter
CN(CCC#N)CC(=O)Nc1ccc(S(N)(=O)=O)cc1 | 14% | 1% | 0% | 18% | -11 | 8
CSc1nsc(SCC(=O)Nc2cccc(C(C)=O)c2)n1 | · | -6% | 4% | -20% | 26 | 9
Cc1cc(N)ccc1-n1c(C)ccc1C | 11% | -14% | 6% | 7.4µM* | -3 | 5
O=C(CN1C(=O)CCC1=O)Nc1nc(-c2ccc(Oc3ccccc3)cc2)cs1 | 27% | -13% | -2% | 19% | 22 | 14
CCCOc1ccccc1Nc1nnc(C)c(=O)[nH]1 | 13µM* | 4% | -3% | 15% | -12 | -2
CN(C)/C=C/C(=O)c1ccc(Oc2ncccn2)cc1 | 23% | 1% | -3% | 14% | 39 | 5
COc1ccccc1-c1nc2ccc(Cl)cc2c(=O)n1O | 3% | -1% | 3% | -11%[0.00184 µM] | 18 | -3
COCCNC(=O)C1CCCN(c2ncccn2)C1 (stereo not drawn) | ? | 5% | -3% | 0% | -8 | -1
Cc1ccccc1NS(=O)(=O)c1ccc2c(c1)NC(=O)CCS2 | 12µM* | 4% | 5% | -23% | -2 | 13
CCOC(=O)N1CCN(C(=O)CSc2ccc(-c3ccc(OC)cc3)nn2)CC1 | ? | 0% | · | ? | 26 | 17
O=[N+]([O-])c1ccc(Nc2ccc3ccccc3c2)nc1 | ? | 0% | -10% | -93% | 89* | 45*
Cc1cc(/C=C2\SC(=O)NC2=O)c(C)n1-c1ccc(N2CCOCC2)cc1 | ? | -1% | 0% | 10µM* | -2 | -2
CC(C)Nc1ccc(Nc2ccccc2)cc1 | 2.6µM* | 0% | · | 4.1µM* | · | ·
CCn1cc[n+](C)c1P(c1ccccc1)c1ccccc1 | ? | 4% | 2% | 1.3µM* | -11 | -5
N#Cc1ccccc1Cn1cc(C(=O)c2ccco2)c2ccccc21 | ? | -10% | -39% | ? | 23* | 47*
CCn1c(=O)n(-c2ccc(Cl)cc2)c(=O)c2c3c(sc21)COC(C)(C)C3 | 7.4µM* | -3% | -1% | ? | -12 | -1
O=C(CC1Sc2ncnn2C1=O)Nc1ccccc1 (stereo not drawn) | 1% | -26% | -10% | · | -8 | 17*
Cc1c(C(=O)N2CCN(c3ccc(F)cc3)CC2)sc2ncnc(N3CCN(c4ccccn4)CC3)c12 | 12% | 2% | -50% | 10µM* | -3 | -2
CC1=NC(C#N)=C(C#N)NC(C)(C)C1 | -1% | -4% | · | ? | 4 | -5
Cc1ccccc1N(CC(=O)Nc1ccc(S(=O)(=O)N2CCOCC2)cc1)S(C)(=O)=O | ? | 0% | -10% | ? | 5 | -1
COc1cc(NS(=O)(=O)c2ccc(Br)cc2)c(OC)cc1NC(=O)c1ccco1 | · | -7% | -38% | ? | 17 | 6
O=C(O)c1ccc(Cn2cnc3sc4c(c3c2=O)CCCC4)cc1 | 2% | -1% | 1% | 8% | 14 | 12
c1ccc(Cc2cc[n+](Cc3ccccn3)cc2)cc1 | 1µM* | 1% | -5% | 4.1µM* | 20 | 1
CCn1c(SCC(=O)OC(C)C)nnc1-c1ccccc1 | 63% | -1% | 4% | 12% | 7 | -3
CCC(=O)c1cn(Cc2ccccc2C#N)c2ccccc12 | ? | -10% | -30% | · | -6 | -1
SMILES | Pf growth 96h | SARS PLpro yeast | NS1 function inh | Pf growth 48h | Shiga toxin inh | CHX counter
CCCCN=Cc1sc2ccc(OCC)cc2c1O | ? | -13% | -6% | 50% | 67* | 69*
CCOc1ccccc1NC(=O)CCc1c(C)nn(-c2ccc(N3CCCCC3)nn2)c1C | ? | -5% | -15% | ? | 7 | 11
CCCCn1c(=O)[nH]c(=O)c2c1nc(-c1ccc(OCCC)c(OCC)c1)n2CCOC | ? | -5% | 13% | 9.3µM* | -7 | 1
CCCN1C(=O)SC(CC(=O)Nc2ccc(C)cc2)C1=O (stereo not drawn) | ? | 11µM* | -45% | -12% | 26 | 10
C#CCOCCOCCOCCNc1nc(N2CCN(C(=O)[C@H]([C@@H](C)O)n3cc(CCCCN)nn3)CC2)nc(N2CCN(C(=O)[C@H](CCCCN)n3cc(CCC(=O)O)nn3)CC2)n1 | 85% | 2% | · | -12% | · | ·
c1csc(CSc2nnc3sc4ccccc4n23)c1 | 5% | -10% | -2% | 196% | 106* | 32*
CCC(O)CC(C(=O)NNc1ccccc1)C(=O)NNc1ccccc1 (stereo not drawn) | ? | -1% | · | 8% | -5 | -2
COc1ccc2ccc(O)c(CN3CC=C(c4ccccc4)CC3)c2c1 | ? | -10% | · | 1.7µM* | -4 | 12
CC1(C)Cc2c(sc3c2c(=N)n(Cc2ccco2)c(=O)n3Cc2ccccc2)CO1 | -21% | -2% | -30% | 9.3µM* | -1 | 0
CC(Cc1ccccc1Sc1ccccc1O)N(C)C (stereo not drawn) | 3.7µM* | 0% | -7% | · | -19 | -9
O=C(O)/C=C(/C(=O)O)[C@]12CCN3CC4=CCO[C@@H]5CC(=O)N[C@@H]1C5[C@H]4C[C@H]32 (stereo partly drawn) | · | · | -5% | · | · | ·
CCCn1cc2c3c(cccc31)C1CC(C)CN(C)C1C2 (stereo not drawn) | 12µM* | 5% | -3% | ? | 18 | 7
CCN(Cc1ccccc1)S(=O)(=O)c1cc(C(=O)NCC2CCCCC2)ccc1OC | 12µM* | 2% | 15% | ? | -11 | -3
N/C(CCS(=O)(=O)c1ccc(Cl)cc1)=N\OC(=O)c1ccccc1C(F)(F)F | 9.3µM* | -2% | -2% | 3.7µM* | -4 | 2
Cc1cc(C(=O)Nc2ccc(Cl)cc2)c(C)n1-c1ccccc1 | -51% | -5% | -3% | ? | 7 | 6
O=c1[nH]c(SCc2ccc([N+](=O)[O-])cc2)nc2[nH]ncc12 | 7.4µM* | 1% | 6% | ? | 33 | 12
CCCCOc1ccc(S(=O)(=O)N2CCCCC2)cc1 | 3% | 2% | -13% | 2% | -11 | 5
COc1ccc(-n2c3nc4ccccc4nc3c3c(=N)oc(C)nc32)cc1 | 7% | 5% | 10% | 29% | -8 | -5
CCOc1ccc(NC(=O)c2[nH]c(C)c(C(C)=O)c2C)cc1 | 9% | -2% | -7% | 63% | 43* | 31*
O=C(CSc1nnc(-c2ccco2)o1)c1ccc([N+](=O)[O-])cc1 | -4% | 1% | 4% | 15% | -3 | 9
O=c1[nH]c2ccc(NCc3ccc(F)cc3)cc2[nH]1 | ? | 3% | 15% | 39% | 41* | 13*
Cc1nn(-c2ccc(N3CCCCC3)nn2)c(C)c1CCC(=O)Nc1ccc(F)c(F)c1 | -29% | -33% | ? | 61% | 103* | 60*
COc1ccc(CCN(C)C(=O)CNC(=O)Cc2cccc3ccccc23)cc1OC | -12% | 1% | 12% | -10% | -20 | 9
O=c1c2ccccc2nnn1CCN1CCOCC1 | 40% | 1% | -1% | 29% | 10 | -2
COc1ccc2cc3cc(C(=O)NCc4ccc5c(c4)OCO5)oc3nc2c1 | -8% | -3% | 1% | 6% | -1 | -2
Cc1nnc(Sc2cc(C(=O)NC3CC3)c3ccccc3n2)s1 | -6% | 1% | 3% | -4% | -21 | 2
